From PubChem BioAssay come the findings set out here.

Values without a mark were called inactive. Active and inactive are the calls of the source.

A short description of this assay: plasmodial surface anion channel blockers, osmotic lysis – cell-based, P. falciparum Indochina, OD700, 2 h, primary screen (AID 1155).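 Note: lysis reports solute entry through the parasite surface anion channel PSAC.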 Particulars: P. falciparum Indochina infected erythrocytes, higher = more signal, called active from +8 up or from −8 down.
As for `C=C(C)c1cc2c(c(CCCCCC)n1)[Si](C(C)C)(C(C)C)OC2`, the z-score is 0.7.
For the compound `COc1ccc(NC(=O)O[C@H]2[C@H](OC(=O)Nc3ccccc3)[C@H](OC(=O)Nc3ccccc3)[C@@H](OC)O[C@@H]2CO)cc1`, the z-score is 1.26.
Regarding `CCCCC(O)C1C=CC2C(=O)N(c3ccccc3)C(=O)C2N1Nc1ccc(C(C)C)cc1` (configuration not stated), the z-score is 1.44.
On to `[N-]=[N+]=NCc1ccccc1C[C@@]1(C(=O)N2CCOCC2)N=C(c2ccc(OCCCO)cc2)O[C@@H]1c1ccccc1`, for which the z-score is 17.1 (active).
In the case of `CC(c1ccccc1)C(O)C1C=CC2C(=O)N(c3ccccc3)C(=O)C2N1Nc1ccc([N+](=O)[O-])cc1` (configuration not stated), the z-score was 5.25.
Turning to `COc1ccc(CN(C2=CC[C@@]3(C(N)=O)C(=O)C(Cl)=C(Cl)C(=O)[C@@]3(C#N)C2)S(=O)(=O)c2ccc(Br)cc2)cc1`, the z-score was -1.24.
For the compound `COC(=O)CCCCCCC(=O)Nc1ccc(NC(=O)CCCC[P+](c2ccccc2)(c2ccccc2)c2ccccc2)cc1`, the z-score was 9.83 (active).
Consider `CC(C)N1C(=O)C[C@@](C(=O)NCCCN(C)C)(c2ccc([N+](=O)[O-])cc2)[C@H]1c1ccc(CO)cc1`, for which the z-score is 1.1.
On to `CCOC(=O)C1=CC[C@@H](c2ccc(OCc3ccccc3)c(OC)c2)N(S(=O)(=O)c2ccc(C)cc2)[C@H]1c1ccc(SC)cc1`, for which the z-score is 0.9.
Regarding `COC(=O)c1c2oc(c1C(=O)OC)C(=O)N(C)Cc1cn(nn1)C[C@H](Cc1ccccc1)NC(=O)N[C@H](CO)CC2`, the z-score was 0.308.
For the compound `O=C1OCC=C[C@H]2OC34C=CCN(Cn5nnc6ccccc65)C(=O)[C@H]3N(CCCO)C(=O)[C@@H]4[C@@H]12` (some centres not stated), the z-score was -1.01.
Regarding `C[C@@H]1ON(c2ccc(C(=O)OC(C)(C)C)cc2)[C@H](c2ccc(O)cc2)[C@H]1C(=O)N1C(=O)OC[C@H]1Cc1ccccc1`, the z-score is 0.709.
Consider `COCCOC(=O)N1C(=O)[C@@]2(c3cc(C#CC4=CCCCC4)ccc31)[C@H](C(N)=O)[C@H]1C(=O)O[C@H](c3ccccc3)[C@H](c3ccccc3)N1[C@@H]2c1ccccc1OCCO`, for which the z-score was 2.55.
Regarding `COC(=O)[C@@]1(Cc2ccc(OC)cc2)[C@@H]2C(=CC(=O)[C@H]2CC(=O)C(=O)N(C)C)CN1C(=O)c1ccccc1`, the z-score is 0.584.
Take `C=CC1c2cc(O)c(OC)cc2CCN1Cc1cc2c(cc1Br)OCO2` (configuration not stated): the z-score was 3.15.
The result for `C=CCC(OC(C)=O)[C@@H]1[C@@H](N(Cc2cc3ccccc3o2)C(=O)c2ccc(C)cc2)c2cc(OCCCO)ccc2N1C(=O)Cc1ccc(OC)cc1` (some centres not stated) reads 0.794; that for `COc1cc(OC)c(C(O)C2C=CC3C(=O)N(c4ccccc4)C(=O)C3N2Nc2ccccc2)cc1Br` (configuration not stated), 5.27.
`Cc1ccc(S[C@]2(C(=O)NCC(F)(F)F)CC(=O)N(Cc3ccccc3)[C@@H]2c2ccc(CO)cc2I)cc1`: the z-score is 0.283.
Turning to `COC(=O)c1ccc([C@H](NC(=O)c2ccco2)[C@]2(C)C[C@H]2C2CCCCC2)cc1`, the z-score is 2.52.
With `NC(N)=NCCCn1cc(CNC(=O)[C@@H](N)Cc2ccccc2)nn1` the figure was 0.0333; with `COC(=O)c1nc2oc1CC[C@@H](CO)NC(=O)N(C)Cc1cnnn1C[C@H](Cc1ccccc1)NC2=O`, 0.656; with `COCCOC(=O)N1C(=O)[C@@]2(c3cc(C#CC4=CCCCC4)ccc31)[C@H](c1ccc(OCCO)cc1)N1[C@H](c3ccccc3)[C@H](c3ccccc3)OC(=O)[C@H]1[C@@H]2C(=O)N1CCN(c2ncccn2)CC1`, 1.73.
Turning to `CC(C)(C)OC(=O)CC[C@]1(C(=O)NCC(O)CO)N=C(c2ccc(OCCCO)cc2)O[C@H]1c1ccccc1` (some centres not stated), the z-score was 1.43.
For the compound `O=C1O[C@H](c2ccccc2)[C@H](c2ccccc2)N2[C@H]1[C@@H](C(=O)Nc1nc3ccccc3s1)[C@]1(C(=O)Nc3ccccc31)[C@H]2c1ccc(OCCO)cc1`, the z-score is 2.95.
For the compound `C=CC[C@]1(C(=O)NCCN2CCOCC2)N=C(c2ccc(OCCCO)cc2)O[C@H]1c1ccccc1CN=[N+]=[N-]`, the z-score was 1.83.
For `COCCCNC(=O)[C@@]1(Cc2ccccc2CN=[N+]=[N-])N=C(c2ccc(OCCCO)cc2)O[C@H]1c1ccccc1`, the z-score was 2.76.
As to `CN(C)C(=O)[C@@]1(CCS(=O)(=O)c2ccccc2)N=C(c2ccc(OCCCO)cc2)O[C@H]1c1ccccc1`, the z-score is 24.3 (active).
